This assay can be described thus: NCI Yeast Anticancer Drug Screen. Data for the mec2-1 strain (AID 157). The conditions noted are these: S. cerevisiae mec2-1 strain, stronger effect = higher value. Here is the method: Growth inhibition of yeast strains with defined genetic alterations is measured as a screen for potential anti-cancer activity. Selected strains with alterations in DNA damage repair or cell cycle control were exposed to compounds and growth inhibition was measured relative to vehicle treated controls. The strain used in this assay is mec2-1

The mark [1] stands for this setting: at 5.0 µM (retest, dose inferred, filed as 0.5).
The mark [2] stands for this setting: at 50.0 µM (retest, dose inferred, filed as 5.0).

Values joined by “and” are separate entries in the source; they are usually repeats but may differ in a detail not shown here. Equal values may be shown once. Compounds without any hit were thinned out: in the full panel of roughly 79,000, 15% have a hit. Where a structure was tested more than once in an assay, its records may differ in their call. Active and inactive are the calls of the source. Cut-off read from the data, not from the text of the source: active = growth inhibition above about 70%; inactive = the rest.

As for `CC1C[C@]2(C)C(=O)Nc3ccccc3[C@@H]2Nc2ccccc21` (some centres not stated), the growth inhibition under setting [1] is 10% (inactive), the growth inhibition under setting [2] was 30% (inactive) and the growth inhibition (at 50.0 µM) is 93.8% (active).

As for `O=C(NC(C(=O)O)c1ccccc1)OCc1ccccc1` (configuration not stated), the growth inhibition is 1% (inactive) under setting [1]; 0% (inactive) under setting [2]; -28.1% (inactive) and -22.8% (inactive) and 0.9% (inactive) (at 50.0 µM).

Consider `CC(O)CN1CCN(CC(C)O)CC1.[I][Pt+2][I]` (configuration not stated), for which the growth inhibition was -295% (inactive) under setting [1], 11% (inactive) under setting [2] and 37.2% (inactive) (at 50.0 µM).

Turning to `COc1cc(C2C(C#N)=C(C)Nc3nc(N)nc(N)c32)cc(OC)c1OC` (configuration not stated), the growth inhibition was -7% (inactive) under setting [1], 13% (inactive) under setting [2] and 3.75% (inactive) (at 50.0 µM).

For the compound `Cc1cc(=O)[nH]c2ccc(Cc3ccc(N)cc3)cc12`, the growth inhibition is, setting by setting: under setting [1], 9% (inactive); under setting [2], 22% (inactive); (at 50.0 µM) 1.7% (inactive) and 0.45% (inactive).

For `CCCCCCCCOC(=O)c1cc(O)c(O)c(O)c1`, the growth inhibition under setting [1] was 46% (inactive), the growth inhibition under setting [2] is 68% (inactive) and the growth inhibition (at 50.0 µM) was 91.7% (active).

Consider `CCN(CC)c1ccc(NC(C(=O)c2ccccc2)c2ccccc2)cc1` (configuration not stated), for which the growth inhibition runs as follows: under setting [1], 97% (active) and 2% (inactive); under setting [2], 99% (active) and 30% (inactive); (at 50.0 µM) 98.9% (active) and 37.1% (inactive).

For the compound `COC1C(O)C(C)OC(OC2C(Oc3cccc4c(O)c5c(=O)oc6ccc(C)c7c(=O)oc(c34)c5c67)OC(C)C3O[C@H](c4ccccc4)OC32)C1O` (some centres not stated), the growth inhibition is 70% (active) under setting [1], 96% (active) under setting [2] and 88.5% (active) (at 50.0 µM).

Regarding `C[C@H]1CC[C@H]([C@@H](C)[C@H]2[C@@H](O)C[C@H]3[C@@H]4CC[C@H]5C[C@@H](O)CC[C@]5(C)[C@H]4CC[C@]23C)NC1`, the growth inhibition runs as follows: under setting [1], 19% (inactive) and 2% (inactive); under setting [2], 98% (active) and 99% (active); (at 50.0 µM) 91.8% (active) and 85.7% (active).

For the compound `Cc1noc(-c2ccc([N+](=O)[O-])o2)n1`, the growth inhibition was -1% (inactive) under setting [1], 82% (active) under setting [2] and 52.1% (inactive) (at 50.0 µM).

As for `Oc1cccc2c1-c1ccccc1C2`, the growth inhibition under setting [1] was 1% (inactive), the growth inhibition under setting [2] was 92% (active) and the growth inhibition (at 50.0 µM) is 98.9% (active).

As for `Clc1c(C(Cl)(Cl)Cl)nsc1N1CCCCC1`, the growth inhibition is 16% (inactive) under setting [1], 51% (inactive) under setting [2] and 23.1% (inactive) (at 50.0 µM).

On to `CC[N](CC)[Ge]([CH2]C)[CH2]C.C[CH2][Ge]([CH2]C)[CH2]C`, for which the growth inhibition by setting is: under setting [1], 19% (inactive); under setting [2], 100% (active); (at 50.0 µM) 90.3% (active).

As for `C[N+]1(C)CCC(c2ccccc2)(c2ccccc2)C(=O)C1`, the growth inhibition runs as follows: under setting [1], -15% (inactive); under setting [2], -3% (inactive); (at 50.0 µM) 9.05% (inactive) and 19.3% (inactive).

The values above are taken from PubChem BioAssay (NCI).
